PubChem BioAssay (EPA / NIEHS)
Inconclusive results are not listed. Active and inactive are the calls of the source. How the source made its calls: active means hit-call score of the fitted dose curve at least 0.9, where 1 is the maximum; inconclusive means response in the unintended direction; inactive means score below 0.9.

Assay: IUF_NPC4_neurite_area_120hr: Leibniz Research Institute for Environmental Medicine (IUF) 120-hour Neuronal Morphology Assay for Neurite Area (NPC4) (AID 2284305)
Procedure: IUF_NPC2-5 is a cell-based, multiplexed assay that uses hNPC, a human primary neural progenitor cells, with measurements taken at 72 or 120 hours after chemical dosing in a 96-well plate. Human neural progenitor cells (hNPC) are generated from human fetal brain cortex at gestational week (GW) 16-19. In the neural progenitor cell migration and differentiation assay (NPC2-5), hNPCs grown as spheres are plated on an extracellular matrix and migrate and differentiate out of the sphere core. The processes radial glia migration, neuronal and oligodendrocyte migration as well as neuronal differentiation, neuronal morphology and oligodendrocyte differentiation are studied using automated phase contrast imaging and automated fluorescence imaging in combination with high content image analysis. In parallel, the cell viability is assessed using an alamar blue viability assay and the cytotoxicity using a lactate dehydrogenase dependent membrane integrity assay.IUF_NPC4_neurite_area_120hr is one of 12 assay components measured from the IUF_NPC2-5 assay. The neurite area at 120 hr is the mean area in pixel (without nuclei) of all neurons (see IUF_NPC3_neuronal_differentiation_120hr) that are identified by the skeletonization algorithm in Omnisphero.Data from the IUF_NPC4_neurite_area_120hr component was analyzed at the endpoint IUF_NPC4_neurite_area_120hr in the positive analysis fitting direction relative to DMSO as the negative control and baseline of activity. Using a type of differentiation reporter, loss-of-signal activity can be used to understand developmental effects.
Culture protocol: After the cell expansion period the cells are cultured for up to four weeks in which they are passaged every week as described in 3.6. Between one to three days after passaging spheres at a size of 0.3 mm are picked for the test method. For the assessment of neural progenitor cell migration and differentiation, the spheres are plated on poly-D-lysine/laminin coated 96-well flat bottom plates in differentiation medium (N2) to initiate migration and differentiation. Thereby one 0.3 mm big sphere is plated in the middle of a well. The differentiation medium consists of DMEM and Ham's F12 at a ratio of 3 to 1 supplemented with 1% N2 and 1% penicillin and streptomycin. Within 5 days NPCs radially migrate out of the sphere core and differentiate into radial glia cells (nestin positive), neurons (TUBB3 positive), oligodendrocytes (O4 positive) and astrocytes (GFAP positive). Cultivation during the test method is performed at 37C and 5% CO2 at a ph of 7.2-7.6.Exposure: 0.3 mm big hNPC are plated in the already prepared test conditions. Exposure starts at day 0 of differentiation and is continued over five days of differentiation until the experiment is terminated. Cells are fed with fresh medium at day 3 of differentiation. Therefore, half of the test condition solution (e.g. solvent control or compound dilution) is replaced by freshly prepared test condition solution.Test Method: Migration distance and cytotoxicity is determined after 72 hours based on brightfield images of each well. The assay is terminated by the assessment of cell viability and cytotoxicity as well as cell fixation after 120 h. Immunocytochemistry is performed for Hoechst positive nuclei, TUBB3 positive neurons and O4 positive oligodendrocytes. On the ICC images, migration after 120 hours, neuronal and oligodendrocyte number, neuronal morphology and neuron/oligodendrocyte specific migration is assessed. immunocytochemical staining (ICC) generates an image for each sphere. The plates are scanned using an automated high content imaging device and all nuclei and their positions are determined automatically based on their intensity and size. Images are imported to the Omnisphero software to run the image analysis that measures the following endpoints. The method is set up for 8 test conditions including 7 compound concentrations and one SC. […]

Row | SMILES | outcome | AC50
1 | CCNC(=O)NC(=O)C(C#N)=NOC | inactive | 
2 | CO/N=C(/C1=NOCCO1)c1ccccc1Oc1ncnc(Oc2ccccc2Cl)c1F | inactive | 
3 | CNC(=O)Oc1cccc2ccccc12 |  | 10 µM (active)
4 | CC1(C)C(C=C(Cl)Cl)C1C(=O)OC(C#N)c1cccc(Oc2ccccc2)c1 (configuration not stated) | inactive | 
5 | Cc1c(COC(=O)[C@@H]2[C@H](/C=C(\Cl)C(F)(F)F)C2(C)C)cccc1-c1ccccc1 | inactive | 
6 | COP(=S)(OC)SCn1nnc2ccccc2c1=O | inactive | 
7 | O=C(Nc1ccccc1-c1ccc(Cl)cc1)c1cccnc1Cl | inactive | 
8 | C=C(C)CN(CC)c1c([N+](=O)[O-])cc(C(F)(F)F)cc1[N+](=O)[O-] | inactive | 
9 | CN/C(=N\[N+](=O)[O-])NCc1cnc(Cl)s1 |  | 10 µM (active)
10 | CCOP(=O)(OCC)Oc1nc(Cl)c(Cl)cc1Cl | inactive | 
11 | N#CN=C1SCCN1Cc1ccc(Cl)nc1 | inactive | 
12 | CS(=O)(=O)c1cc(C(F)(F)F)ccc1C(=O)c1cnoc1C1CC1 | inactive | 
